This passage reports outcome and AC50 results from PubChem BioAssay (EPA / NIEHS).

The structures appear in SMILES notation. Calls of active or inactive are those of the source. Rule for the calls: active = hit-call score of the fitted dose curve at least 0.9, where 1 is the maximum; inactive = score below 0.9.

For this test, the target named is Retinoic acid receptor alpha (Homo sapiens) (UniProt P10276). Briefly: ATG_DR5_RAR_CIS: Attagene CIS-FACTORIAL HepG2 Assay for human Retinoic Acid Receptor Alpha (RARE), DR5 submotif (AID 2282934).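 For AC50: reporter responds to endogenous RAR alpha beta and gamma in HepG2 not RARA alone.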 The settings on record: HepG2 Attagene cis-factorial RARE DR5 reporter, mRNA; actives raise or lower the signal. As for the experimental part: ATG_CIS is a cell-based, multiplexed-readout assay that uses HepG2, a human liver cell line, with measurements taken at 24 hours after chemical dosing in a 24-well plate.ATG_DR5_RAR_CIS is one of 52 assay component(s) measured or calculated from the ATG_CIS assay. It is designed to make measurements of mRNA induction, a form of inducible reporter, as detected with fluorescence intensity signals by Reverse transcription polymerase chain reaction (RT-PCR) and Capillary electrophoresis technology.Data from the assay component ATG_DR5_RAR_CIS was analyzed into 1 assay endpoint. This assay endpoint, ATG_DR5_CIS, was analyzed with bidirectional fitting relative to DMSO as the negative control and baseline of activity. Using a type of inducible reporter, measures of mRNA for gain or loss-of-signal activity can be used to understand the reporter gene at the transcription factor-level as they relate to the gene RARA and RARB and RARG. Furthermore, this assay endpoint can be referred to as a primary readout, because this assay has produced multiple assay endpoints where this one serves a reporter gene function. To generalize the intended target to other relatable targets, this assay endpoint is annotated to the nuclear receptor intended target family, where the subfamily is non-steroidal.
Chain of Retinoic acid receptor alpha (Homo sapiens) (P10276 whole entry, looked up): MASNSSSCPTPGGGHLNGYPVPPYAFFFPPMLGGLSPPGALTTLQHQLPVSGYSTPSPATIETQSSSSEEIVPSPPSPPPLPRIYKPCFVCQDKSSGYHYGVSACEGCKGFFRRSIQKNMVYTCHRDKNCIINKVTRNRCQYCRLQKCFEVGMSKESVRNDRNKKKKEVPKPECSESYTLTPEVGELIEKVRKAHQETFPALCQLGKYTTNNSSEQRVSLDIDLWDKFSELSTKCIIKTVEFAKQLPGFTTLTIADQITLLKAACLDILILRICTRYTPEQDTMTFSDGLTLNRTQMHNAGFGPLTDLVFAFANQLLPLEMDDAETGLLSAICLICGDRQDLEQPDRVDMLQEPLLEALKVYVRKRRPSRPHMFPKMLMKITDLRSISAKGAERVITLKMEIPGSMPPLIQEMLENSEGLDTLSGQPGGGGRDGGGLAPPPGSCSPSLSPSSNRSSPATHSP
Human liver HepG2 cells are transiently transfected with multiple reporter transcription units (MRTUs) in 6-well plates using FuGene 6 reagent (Roche; 3 ml FuGene/1 mg DNA). The MRTU constructs are regulated by a cis-regulating element (promoter). […] A major difference between the CIS and TRANS system is that in CIS activities of endogenous TFs are measured, whereas the TRANS assay evaluates changes in activities of exogenous, chimeric NR-Gal4 proteins. […] At the end of 24 hour incubation, total RNA was isolated using TriZol reagent (Invitrogen). The isolated RNA is then reverse-transcribed using oligo(dT) primer and Mo-MLV reverse transcriptase (Invitrogen) with DNAse I (Ambion) treatment for 30 min. The one-tenth of the produced cDNA was amplified by PCR using Taq DNA polymerase (Invitrogen) and two reporter sequence-specific primers. The PCR products were fluorescently labeled by primer extension with 6-arboxyfluorescein (6-FAM) 5'-labeled reporter sequence-specific primer (2 min at 95 C, 20 s at 68 C and 10 min at 72 C) and these products were digested with 5U of HpaI (New England Biolabs) for 2h at 37 C. The fragments were purified using Qiaquick PCR columns (Qiagen), analyzed on an ABI 3130xL genetic analyzer (Applied Biosystems) with peak positions identified by using a set of X-rhodamine (ROX)-labeled MapMarker1000 molecular weight standards (BioVentures). The raw capillary electrophoresis data was processed using Attagraph software (Attagene).
On to `CCO[Si](CCC1CCC2OC2C1)(OCC)OCC` (stereo not given), for which the molecule was called inactive. As to `CCC(C)c1ccccc1O` (stereo not given), the result was inactive. Same read-out and setting: the value for `Nc1ccn([C@@H]2O[C@H](CO)[C@@H](O)C2O)c(=O)n1` (stereo not given in full) was “inactive”; that for `O=C1c2ccc(O)c(O)c2C(=O)c2c(O)ccc(O)c21` was “inactive”. Consider `CCCCCCCCCCCC[N+](C)(C)Cc1ccccc1`, for which the molecule was classed as inactive. Still for that read-out and setting: the value for `O=C(NCc1ncc(C(F)(F)F)cc1Cl)c1c(Cl)cccc1Cl` was “inactive”; that for `CCOC(C)=O` was “inactive”; that for `COC(O)c1ccccc1` (stereo not given) was “inactive”. On the same count and under the same terms, under `CCc1ccccc1O` stands “inactive”; under `CCCCCCCCC1CCC(=O)O1` (stereo not given), “inactive”. On the same count and under the same terms, under `COc1cc([N+](=O)[O-])ccc1N` stands “inactive”; under `CCCC=O`, “inactive”. `CC(=O)Nc1ccc(S(N)(=O)=O)cc1`: the result was inactive. Same read-out and setting: the value for `CN(C)CCOC(c1ccccc1)c1ccccc1` was “inactive”; that for `CC(C)(c1ccc(Oc2ccc(N)cc2)cc1)c1ccc(Oc2ccc(N)cc2)cc1` was “inactive”. On to `CC1CCC(C(=O)O)CC1` (stereo not given), for which the call was inactive. Still for that read-out and setting: the value for `O=C1Cc2ccccc2N1c1c(Cl)cccc1Cl` was “inactive”; that for `CCCCCCCCC(C)=O` was “inactive”. Consider `O=P(O)(O)CCC(F)(F)C(F)(F)C(F)(F)C(F)(F)C(F)(F)C(F)(F)F`, for which the molecule was classed as inactive. Still for that read-out and setting: under `Cc1ccc2ccc3ccc(C)cc3c2c1` stands “inactive”. Still for that read-out and setting: under `Brc1cc(Br)c(Oc2c(Br)cc(Br)c(Br)c2Br)cc1Br` stands “inactive”; under `CCN(CCC#N)c1ccccc1`, “inactive”. As for `COCC1CCC(CO)CC1` (stereo not given), the molecule was called inactive. Still for that read-out and setting: under `OCC1CCC(CO)CC1` (stereo not given) stands “inactive”.

`CC=O`: the molecule was classed as inactive. As to `O=S(=O)(O)C(F)(F)C(F)(F)C(F)(F)C(F)(F)C(F)(F)C(F)(F)C(F)(F)C(F)(F)C(F)(F)C(F)(F)F`, the call was inactive. In the case of `O=CC(F)(F)C(F)(F)C(F)(F)F`, the molecule was called inactive. Regarding `CCOC(=O)CN[C@@H](C(=O)N1CC[C@H]1C(=O)NCc1ccc(/C(N)=N/O)cc1)C1CCCCC1`, the result was inactive.

With `FC(OC(F)(F)C(F)(F)C(F)(F)F)C(F)(F)F` (stereo not given), the molecule was classed as inactive.

On to `FCOC(C(F)(F)F)C(F)(F)F`, for which the molecule was classed as inactive. The same measure, in the same setting: under `CC(C)(C)C1CCCCC1O` (stereo not given) stands “inactive”; under `FC(F)(F)C1(F)C(F)(F)C(F)(F)C(F)(F)C1(F)F`, “inactive”; under `C[C@]12CC[C@@H]3c4ccc(O)cc4CC[C@H]3[C@@H]1C[C@@H](O)[C@@H]2O`, “inactive”. Same read-out and setting: under `Oc1cc2ccccc2cc1O` stands “inactive”; under `NNC(=O)CCCCC(=O)NN`, “inactive”. A word on the AC50: it is the concentration at which the activity in the assay is half-maximal. Regarding `CC(C)(C)c1ccc(CCC=O)cc1`, the AC50 was 72.3 µM (active). `CC1CNCC(C)O1` (stereo not given): the outcome was inactive. Same read-out and setting: under `COCN(COC)c1nc(N(COC)COC)nc(N(COC)COC)n1` stands “inactive”; under `CCCCCCCCCCCCOC(=O)c1cc(O)c(O)c(O)c1`, “inactive”. Regarding `O=C(NO)c1ccccc1`, the AC50 is 13.7 µM (active) [middle of 4 runs].
